From ChEMBL document CHEMBL1961873, “Compounds: GSK PKIS; Assays: Nanosyn kinase panel” (2012) come the findings set out here.

Broadly, the inhibition is the change of the read-out against control, counted positive when it falls.

Test [1] has as its target Mast/stem cell growth factor receptor Kit (Homo sapiens) (UniProt P10721). Particulars: at 1 µM.
The test system of test [2] is Mast/stem cell growth factor receptor Kit (Homo sapiens), P10721 [D816V]. The following applies: at 0.1 µM.
For test [3] the test system is unchanged. Particulars: at 1 µM.
The subject of test [4] is Mast/stem cell growth factor receptor Kit (Homo sapiens), P10721 [T670I]. The following applies: at 0.1 µM.
For test [5] the test system is unchanged. The following applies: at 1 µM.
For test [6], the system named is Mast/stem cell growth factor receptor Kit (Homo sapiens), P10721 [V560G]. Particulars: at 0.1 µM.
Mast/stem cell growth factor receptor Kit (Homo sapiens), P10721 [V560G], sequence (P10721 whole entry V560G): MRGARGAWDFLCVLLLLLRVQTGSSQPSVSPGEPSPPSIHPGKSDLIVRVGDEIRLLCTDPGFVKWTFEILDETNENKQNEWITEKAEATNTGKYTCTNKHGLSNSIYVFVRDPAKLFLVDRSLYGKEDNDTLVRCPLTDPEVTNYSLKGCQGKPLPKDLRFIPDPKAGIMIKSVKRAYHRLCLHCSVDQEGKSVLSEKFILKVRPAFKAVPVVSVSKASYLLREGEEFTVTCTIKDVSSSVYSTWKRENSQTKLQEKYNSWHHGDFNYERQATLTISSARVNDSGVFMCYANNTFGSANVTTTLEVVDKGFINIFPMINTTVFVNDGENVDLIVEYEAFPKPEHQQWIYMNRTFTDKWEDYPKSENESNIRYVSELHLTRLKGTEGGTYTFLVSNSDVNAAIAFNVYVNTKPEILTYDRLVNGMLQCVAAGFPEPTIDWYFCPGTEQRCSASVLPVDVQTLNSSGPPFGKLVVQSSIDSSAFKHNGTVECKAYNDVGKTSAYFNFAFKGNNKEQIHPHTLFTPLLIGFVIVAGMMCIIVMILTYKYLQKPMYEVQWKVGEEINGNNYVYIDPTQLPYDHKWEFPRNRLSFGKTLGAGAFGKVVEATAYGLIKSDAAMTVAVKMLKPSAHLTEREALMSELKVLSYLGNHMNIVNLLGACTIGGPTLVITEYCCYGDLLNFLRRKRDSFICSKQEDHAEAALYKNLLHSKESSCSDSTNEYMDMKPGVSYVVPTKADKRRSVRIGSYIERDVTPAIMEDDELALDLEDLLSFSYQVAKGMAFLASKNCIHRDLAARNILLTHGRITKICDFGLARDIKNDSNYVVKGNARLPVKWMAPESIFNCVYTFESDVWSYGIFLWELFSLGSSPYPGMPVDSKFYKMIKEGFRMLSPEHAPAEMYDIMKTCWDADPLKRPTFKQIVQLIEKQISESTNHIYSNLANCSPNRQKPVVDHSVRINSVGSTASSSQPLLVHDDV
Test [7] shares this test system. The following applies: at 1 µM.
Test [8] addresses Tyrosine-protein kinase Lck (Homo sapiens) (UniProt P06239). Particulars: at 0.1 µM.
For test [9] the target is unchanged. The following applies: at 1 µM.
Test [10] concerns the target Leukocyte tyrosine kinase receptor (Homo sapiens) (UniProt P29376). Particulars: at 0.1 µM.
Test [11] has the same target. The following applies: at 1 µM.
Test [12] deals with Tyrosine-protein kinase Lyn (Homo sapiens) (UniProt P07948). Particulars: at 0.1 µM.
Tyrosine-protein kinase Lyn (Homo sapiens), sequence (P07948 2-512 limits assumed): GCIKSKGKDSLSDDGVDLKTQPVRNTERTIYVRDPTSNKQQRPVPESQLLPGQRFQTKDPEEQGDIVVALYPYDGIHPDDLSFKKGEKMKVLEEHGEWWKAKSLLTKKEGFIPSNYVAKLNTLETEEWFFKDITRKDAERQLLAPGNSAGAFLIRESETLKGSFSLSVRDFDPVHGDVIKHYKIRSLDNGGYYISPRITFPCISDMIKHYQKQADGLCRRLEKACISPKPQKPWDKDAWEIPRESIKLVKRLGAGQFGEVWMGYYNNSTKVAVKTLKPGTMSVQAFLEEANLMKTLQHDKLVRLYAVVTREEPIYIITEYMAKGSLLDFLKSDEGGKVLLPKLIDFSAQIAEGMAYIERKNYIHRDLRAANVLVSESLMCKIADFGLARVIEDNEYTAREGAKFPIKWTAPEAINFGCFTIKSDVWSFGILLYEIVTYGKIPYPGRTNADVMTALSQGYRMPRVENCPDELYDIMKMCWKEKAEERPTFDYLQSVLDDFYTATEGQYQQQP
For test [13] the target is unchanged. The following applies: at 1 µM.
For test [14] the target is unchanged. Particulars: at 0.1 µM. The source holds these as a separate data set.
The target is the same in test [15]. Particulars: at 1 µM. This is another data set of the same source.
For test [16], the target named is T1, Tyrosine-protein kinase Mer (Homo sapiens) (UniProt Q12866).
T1 sequence (whole entry): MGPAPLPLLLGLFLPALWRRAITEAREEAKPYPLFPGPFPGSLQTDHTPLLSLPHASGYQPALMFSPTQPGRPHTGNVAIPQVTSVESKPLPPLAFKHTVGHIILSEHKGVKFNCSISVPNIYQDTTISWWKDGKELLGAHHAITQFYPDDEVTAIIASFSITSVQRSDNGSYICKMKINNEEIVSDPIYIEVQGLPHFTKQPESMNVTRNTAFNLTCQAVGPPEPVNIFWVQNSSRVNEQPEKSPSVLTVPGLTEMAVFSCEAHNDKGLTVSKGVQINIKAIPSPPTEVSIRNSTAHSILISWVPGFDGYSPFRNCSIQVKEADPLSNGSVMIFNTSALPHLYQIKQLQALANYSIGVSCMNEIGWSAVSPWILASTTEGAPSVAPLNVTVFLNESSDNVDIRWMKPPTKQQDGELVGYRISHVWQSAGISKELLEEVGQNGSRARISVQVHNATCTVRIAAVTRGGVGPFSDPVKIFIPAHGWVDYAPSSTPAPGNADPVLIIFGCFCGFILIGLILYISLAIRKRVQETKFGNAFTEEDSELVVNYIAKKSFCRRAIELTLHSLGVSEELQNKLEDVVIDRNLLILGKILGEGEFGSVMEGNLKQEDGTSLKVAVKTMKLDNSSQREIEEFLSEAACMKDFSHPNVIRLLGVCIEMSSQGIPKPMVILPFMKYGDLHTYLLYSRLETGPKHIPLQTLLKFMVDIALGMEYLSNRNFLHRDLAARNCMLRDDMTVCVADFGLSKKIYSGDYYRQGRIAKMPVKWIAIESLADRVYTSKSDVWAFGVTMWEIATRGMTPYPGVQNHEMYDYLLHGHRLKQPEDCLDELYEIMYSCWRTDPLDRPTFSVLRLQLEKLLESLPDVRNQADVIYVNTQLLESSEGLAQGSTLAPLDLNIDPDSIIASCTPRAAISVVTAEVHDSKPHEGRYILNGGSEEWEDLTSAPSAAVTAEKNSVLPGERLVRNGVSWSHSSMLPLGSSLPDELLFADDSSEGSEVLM
Particulars: at 0.1 µM.

Test [17] addresses T1, Tyrosine-protein kinase Mer (Homo sapiens). The following applies: at 1 µM.
Test [18] addresses Hepatocyte growth factor receptor (Homo sapiens) (UniProt P08581). Particulars: at 0.1 µM.
The target is the same in test [19]. The following applies: at 1 µM.
In test [20] the target is T2, Muscle, skeletal receptor tyrosine-protein kinase (Homo sapiens) (UniProt O15146).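 Further: values are mean inhibition of MuSK from the GSK PKIS kinase screening panel.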
T2 sequence (whole entry): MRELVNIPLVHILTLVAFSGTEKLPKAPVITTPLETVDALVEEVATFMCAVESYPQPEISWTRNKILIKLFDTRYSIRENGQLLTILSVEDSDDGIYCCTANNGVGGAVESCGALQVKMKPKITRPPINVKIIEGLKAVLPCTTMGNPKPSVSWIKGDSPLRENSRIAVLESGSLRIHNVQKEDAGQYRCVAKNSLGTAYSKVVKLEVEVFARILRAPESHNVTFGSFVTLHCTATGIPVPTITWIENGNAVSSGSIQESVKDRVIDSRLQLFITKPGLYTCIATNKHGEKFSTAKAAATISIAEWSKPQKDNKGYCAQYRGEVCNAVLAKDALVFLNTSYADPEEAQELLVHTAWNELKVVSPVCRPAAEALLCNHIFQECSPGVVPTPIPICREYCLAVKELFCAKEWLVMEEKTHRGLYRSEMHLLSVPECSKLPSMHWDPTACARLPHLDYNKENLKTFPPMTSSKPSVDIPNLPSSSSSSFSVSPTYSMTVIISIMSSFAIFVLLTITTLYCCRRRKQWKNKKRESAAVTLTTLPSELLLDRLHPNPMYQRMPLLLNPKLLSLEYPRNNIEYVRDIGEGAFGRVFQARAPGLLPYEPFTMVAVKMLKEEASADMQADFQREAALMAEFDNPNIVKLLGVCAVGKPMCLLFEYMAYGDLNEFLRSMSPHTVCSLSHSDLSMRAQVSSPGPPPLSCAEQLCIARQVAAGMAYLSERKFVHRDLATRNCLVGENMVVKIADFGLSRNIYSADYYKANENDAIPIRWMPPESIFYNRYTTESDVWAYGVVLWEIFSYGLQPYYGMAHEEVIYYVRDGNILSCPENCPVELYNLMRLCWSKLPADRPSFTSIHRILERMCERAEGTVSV
Particulars: at 0.1 µM.

Mast/stem cell growth factor receptor Kit (Homo sapiens), sequence (P10721 whole entry): as the sequence (P10721 whole entry V560G) above, with G560V counted along it
Leukocyte tyrosine kinase receptor (Homo sapiens), sequence (P29376 whole entry): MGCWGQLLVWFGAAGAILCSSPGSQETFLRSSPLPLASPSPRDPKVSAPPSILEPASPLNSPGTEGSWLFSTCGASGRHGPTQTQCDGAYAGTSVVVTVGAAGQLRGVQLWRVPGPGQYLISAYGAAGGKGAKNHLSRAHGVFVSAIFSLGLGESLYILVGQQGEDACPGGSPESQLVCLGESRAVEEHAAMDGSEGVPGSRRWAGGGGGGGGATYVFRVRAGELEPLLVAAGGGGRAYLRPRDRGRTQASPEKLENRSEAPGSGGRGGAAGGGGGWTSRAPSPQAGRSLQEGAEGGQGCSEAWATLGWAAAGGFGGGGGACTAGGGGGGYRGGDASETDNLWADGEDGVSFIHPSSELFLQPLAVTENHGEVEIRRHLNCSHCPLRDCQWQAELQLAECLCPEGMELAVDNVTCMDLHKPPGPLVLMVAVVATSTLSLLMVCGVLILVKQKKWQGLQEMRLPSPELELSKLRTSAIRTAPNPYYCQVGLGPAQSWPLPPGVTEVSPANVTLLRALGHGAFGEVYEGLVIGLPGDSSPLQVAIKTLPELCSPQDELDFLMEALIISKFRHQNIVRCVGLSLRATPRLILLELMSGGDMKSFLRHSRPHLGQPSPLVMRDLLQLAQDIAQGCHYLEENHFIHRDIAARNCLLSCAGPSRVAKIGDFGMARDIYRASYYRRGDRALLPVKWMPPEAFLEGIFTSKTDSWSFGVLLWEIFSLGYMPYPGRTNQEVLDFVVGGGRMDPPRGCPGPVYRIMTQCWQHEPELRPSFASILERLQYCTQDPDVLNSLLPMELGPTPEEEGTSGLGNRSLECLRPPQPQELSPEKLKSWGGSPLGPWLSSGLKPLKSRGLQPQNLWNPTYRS
Mast/stem cell growth factor receptor Kit (Homo sapiens), P10721 [D816V], sequence (P10721 whole entry D816V): as the sequence (P10721 whole entry V560G) above, with G560V, D816V counted along it
Mast/stem cell growth factor receptor Kit (Homo sapiens), P10721 [T670I], sequence (P10721 whole entry T670I): as the sequence (P10721 whole entry V560G) above, with G560V, T670I counted along it
Tyrosine-protein kinase Lck (Homo sapiens), sequence (P06239 2-509 limits assumed): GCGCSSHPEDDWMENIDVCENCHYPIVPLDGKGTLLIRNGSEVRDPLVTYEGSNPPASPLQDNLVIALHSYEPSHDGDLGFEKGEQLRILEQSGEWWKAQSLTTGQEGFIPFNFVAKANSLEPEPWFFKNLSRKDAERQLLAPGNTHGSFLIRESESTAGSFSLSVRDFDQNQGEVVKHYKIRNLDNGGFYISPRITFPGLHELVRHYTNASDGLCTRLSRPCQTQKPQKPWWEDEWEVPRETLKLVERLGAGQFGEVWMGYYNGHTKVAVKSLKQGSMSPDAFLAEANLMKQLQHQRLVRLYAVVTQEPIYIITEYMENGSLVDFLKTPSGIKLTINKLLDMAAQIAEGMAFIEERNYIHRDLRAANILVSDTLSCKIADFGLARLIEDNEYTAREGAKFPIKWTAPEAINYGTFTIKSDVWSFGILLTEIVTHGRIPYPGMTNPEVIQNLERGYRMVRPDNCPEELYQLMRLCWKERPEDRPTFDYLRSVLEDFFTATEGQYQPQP
Hepatocyte growth factor receptor (Homo sapiens), sequence (P08581 whole entry): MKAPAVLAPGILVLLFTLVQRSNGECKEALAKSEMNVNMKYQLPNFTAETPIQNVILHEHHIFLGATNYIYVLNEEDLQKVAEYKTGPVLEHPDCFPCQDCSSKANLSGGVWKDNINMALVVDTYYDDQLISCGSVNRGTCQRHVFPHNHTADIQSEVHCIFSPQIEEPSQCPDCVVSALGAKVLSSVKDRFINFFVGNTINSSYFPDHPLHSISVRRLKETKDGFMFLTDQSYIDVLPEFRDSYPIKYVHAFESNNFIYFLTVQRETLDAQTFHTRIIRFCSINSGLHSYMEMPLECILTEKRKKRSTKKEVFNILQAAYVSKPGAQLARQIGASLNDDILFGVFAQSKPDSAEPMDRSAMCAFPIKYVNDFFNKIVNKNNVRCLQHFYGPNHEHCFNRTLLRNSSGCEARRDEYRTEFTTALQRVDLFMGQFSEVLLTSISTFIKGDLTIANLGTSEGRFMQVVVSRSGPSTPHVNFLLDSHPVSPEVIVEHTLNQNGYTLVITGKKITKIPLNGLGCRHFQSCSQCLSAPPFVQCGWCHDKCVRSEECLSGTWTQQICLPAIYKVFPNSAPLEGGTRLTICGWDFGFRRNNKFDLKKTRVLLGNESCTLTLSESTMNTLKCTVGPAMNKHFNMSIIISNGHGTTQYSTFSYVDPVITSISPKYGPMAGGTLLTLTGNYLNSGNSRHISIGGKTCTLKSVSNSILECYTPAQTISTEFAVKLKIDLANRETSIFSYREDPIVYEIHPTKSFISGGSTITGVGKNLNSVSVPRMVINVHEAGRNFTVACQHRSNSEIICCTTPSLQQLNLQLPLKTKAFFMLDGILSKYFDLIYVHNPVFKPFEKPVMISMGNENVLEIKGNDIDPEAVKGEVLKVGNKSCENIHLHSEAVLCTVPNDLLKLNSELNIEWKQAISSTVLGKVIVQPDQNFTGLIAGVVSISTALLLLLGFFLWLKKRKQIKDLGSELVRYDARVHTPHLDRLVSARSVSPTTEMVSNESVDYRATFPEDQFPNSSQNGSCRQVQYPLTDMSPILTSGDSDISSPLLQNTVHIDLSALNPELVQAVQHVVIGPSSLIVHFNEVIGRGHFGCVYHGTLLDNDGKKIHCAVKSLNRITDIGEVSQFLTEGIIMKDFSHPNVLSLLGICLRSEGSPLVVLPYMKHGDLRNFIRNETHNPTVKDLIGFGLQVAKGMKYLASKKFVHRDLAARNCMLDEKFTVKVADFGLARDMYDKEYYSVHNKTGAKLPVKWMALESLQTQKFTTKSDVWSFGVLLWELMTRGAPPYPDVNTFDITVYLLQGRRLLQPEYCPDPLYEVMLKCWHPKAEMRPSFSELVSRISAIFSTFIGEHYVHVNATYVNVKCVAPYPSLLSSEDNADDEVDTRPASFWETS

For `COc1ccc(-c2cc(-c3c[nH]nc3-c3ccccn3)ccn2)cc1`, the inhibition in test [1] was 9.66%; in [2] it was 4.3%; in test [3], 11.7%; in test [4] it was 4.24%; in test [5] it was 4.17%; in [6] it was -1.03%. Further, the inhibition in test [7] is 2.87%; in [8], 2.68%; in test [9], 5.16%; in test [10], 5.4%; in test [11], 5.89%; in test [12] it was 6.64%. Further, the inhibition was 15.2% in [13]; 3.87% in test [14]; 11.2% in test [15]; 1.3% in test [16]; 2.69% in test [17]; 8.94% in [18]. Further, the inhibition was 3.52% in [19] and 3.4% in test [20].
`Nc1nc(-c2ccc(F)cc2)c(-c2ccc3ncccc3n2)s1`: the inhibition was 9.66% in test [1]; 1.91% in test [2]; 5.04% in test [3]; 4.73% in [4]; 5.34% in [5]; 2.59% in [6]. Besides, the inhibition amounted to 2.66% in test [7]; 9.43% in test [8]; 16.7% in [9]; 3.99% in [10]; 7.86% in test [11]; 9.43% in test [12]. For the same molecule, the inhibition in [13] stood at 39.4%; in test [14], 7.37%; in test [15], 33%; in test [16], 2.57%; in test [17], 5.56%; in test [18], 4.07%. The inhibition came to 10.1% in [19] and 3.45% in test [20].
As to `CCN(CC)S(=O)(=O)c1ccc(OC)c(Nc2ncc(-c3ccccc3)o2)c1`, the inhibition is 87.8% in test [1]; 3.78% in test [2]; 6.46% in [3]; 3.41% in test [4]; 48.3% in test [5]; 7.63% in test [6]. Also, the inhibition in test [7] was 13.6%; in test [8], 4.39%; in [9] it was 24.8%; in [10] it was -0.3%; in test [11], -0.4%; in test [12], 4.63%. Also, the inhibition stood at 34.8% in test [13]; 4.28% in test [14]; 28.9% in test [15]; 0.62% in test [16]; 2.09% in test [17]; 3.7% in test [18]. For the same molecule, the results for the inhibition in [19] and in test [20] were 4.3% and -2.42%, respectively.
In the case of `N#Cc1c(NC(=O)c2ccc(F)cc2)sc2c1CCCC2`, the inhibition is 5.86% in test [1]; -0.47% in [2]; 2.78% in test [3]; -0.92% in [4]; 1.72% in test [5]; -0.83% in [6]. The inhibition in test [7] was determined as 0.9%; in test [8], 0.7%; in test [9], 0.45%; in test [10], 1.24%; in test [11], 0.33%; in test [12], 0.87%. Further, the inhibition in test [13] is 2.77%; in test [14], 0.6%; in test [15] it was 2.84%; in test [16] it was -0.51%; in test [17] it was 0.78%; in test [18], 1%. Moreover, the inhibition in test [19] was 2.01%; in test [20], 1.9%.
As to `O=C(Nc1n[nH]c2cc(-c3ccc(F)cc3)ccc12)C1CC1`, the inhibition in [1] is 5.1%; in [2], 3.06%; in test [3], 5.66%; in test [4], 3.36%; in test [5] it was 4.92%; in [6], -2.61%. Also, the inhibition in test [7] worked out at 0.08%; in [8], 1.9%; in [9], 7.59%; in test [10] it was 2.47%; in test [11], 2.75%; in test [12], 6.61%. Also, the inhibition was 5.51% in [13]; 3.7% in test [14]; 3.43% in test [15]; 2.14% in test [16]; 2.68% in test [17]; 1.03% in [18]. Moreover, the inhibition in test [19] worked out at 0.71%; in [20], 2.93%.
